Source: PubChem
An excerpt weighted towards active compounds, which were near 11% of everything screened.
HPGD inh: qHTS Assay for Inhibitors of HPGD (15-Hydroxyprostaglandin Dehydrogenase); 150,000 compounds, 4.3% hits; AID 894, 2007; Potency, µM, for the others: at the top dose activity change, negative = inhibition, most hits filed as inhibitors; purified HPGD, NADH fluorescence kinetic, PGE2 substrate; 15-hydroxyprostaglandin dehydrogenase [NAD(+)] (Homo sapiens), P15428; note: potency is the fitted concentration of half-maximal effect
Target sequence (P15428 whole entry, looked up): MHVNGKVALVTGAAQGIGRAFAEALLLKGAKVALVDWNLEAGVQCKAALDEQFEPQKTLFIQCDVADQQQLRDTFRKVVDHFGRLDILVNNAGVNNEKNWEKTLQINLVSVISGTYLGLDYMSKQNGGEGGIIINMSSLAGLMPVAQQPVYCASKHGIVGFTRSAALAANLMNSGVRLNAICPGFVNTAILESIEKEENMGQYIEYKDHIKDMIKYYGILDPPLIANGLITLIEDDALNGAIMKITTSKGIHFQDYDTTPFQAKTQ
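20 nM HPGD preincubated 15 min at room temperature with compound in 50 mM Tris-HCl pH 8, 0.01% Tween 20. Started with 1 mM NAD+ and 30 uM prostaglandin E2; NADH fluorescence (360/450 nm) read 5 times over 30-s intervals, last minus first.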
ALDH1A1 inh: qHTS Assay for Inhibitors of Aldehyde Dehydrogenase 1 (ALDH1A1); Purified ALDH1A1, NADH fluorescence, propionaldehyde substrate; Potency, µM (series often up to 75.3 µM), for inactives: at the highest dose activity, negative = inhibition, usual class: inhibitors; 220,000 compounds, 7.3% hits; Aldehyde dehydrogenase 1A1 (Homo sapiens), P00352;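 note: potency is the fitted concentration of half-maximal effect; plate controls were no enzyme wells and a reference inhibitor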
Target sequence (P00352 whole entry, looked up): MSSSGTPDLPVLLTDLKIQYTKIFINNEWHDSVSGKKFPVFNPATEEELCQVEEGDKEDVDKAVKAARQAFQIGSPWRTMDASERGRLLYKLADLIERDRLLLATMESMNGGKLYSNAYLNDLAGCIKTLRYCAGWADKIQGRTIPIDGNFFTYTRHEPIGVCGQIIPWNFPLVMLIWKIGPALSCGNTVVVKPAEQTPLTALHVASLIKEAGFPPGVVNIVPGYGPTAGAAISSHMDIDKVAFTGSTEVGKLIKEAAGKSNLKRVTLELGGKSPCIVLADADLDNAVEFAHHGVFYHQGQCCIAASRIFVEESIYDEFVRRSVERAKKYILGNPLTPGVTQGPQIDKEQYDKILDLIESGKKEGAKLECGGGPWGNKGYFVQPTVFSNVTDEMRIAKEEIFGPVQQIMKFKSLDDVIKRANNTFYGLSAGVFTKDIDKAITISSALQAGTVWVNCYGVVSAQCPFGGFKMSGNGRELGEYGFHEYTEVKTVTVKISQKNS
NPSR antagonist: qHTS Assay for Antagonists of the Neuropeptide S Receptor: cAMP Signal Transduction; Potency, µM (series often up to 38.3 µM), for inactives: top-dose activity change, negative = inhibition, hits mostly inhibitors; CHO-NPSR cells, cAMP TR-FRET, antagonist mode; Q6W5P4; 220,000 compounds, 1% hits; active = well fitted curve in the direction sought with a large enough effect; inconclusive = small, poorly fitted or top-dose-only effect, or another doubt; inactive = no such curve, though single readings can be large; an effect the other way counts as inactive or inconclusive; note: potency is the fitted concentration of half-maximal effect; nearly all actives have a fitted effect of over 50% in size
IMPase Li cell: qHTS Assay for Identifying the Cell-Membrane Permeable IMPase Inhibitors: Potentiation with Lithium. CHO-M1 cells, IP1 TR-FRET (IP-One), carbachol + lithium. Potency, µM (doses to about 59.4 µM), for inactives: at the highest dose activity, negative = IMPase inhibition, actives largely listed as inhibitors. 210,000 compounds, 0.35% hits; active = well fitted curve in the direction sought with a large enough effect; inconclusive = small, poorly fitted or top-dose-only effect, or another doubt; inactive = no such curve, though single readings can be large; an effect the other way counts as inactive or inconclusive;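 note: IP1 builds up when IMPase is blocked and the TR-FRET signal falls; potency is the fitted concentration of half-maximal effect; plate controls were basal vehicle for no effect and high inhibitor control for full effect; nearly all actives have a fitted effect of over 50% in size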
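CHO cells stably expressing M1 receptor (2000/well, cultured 16–30 h) treated 30 min at 37C with compound plus low lithium. Cytosolic IP1 by TR-FRET (665/620 ratio and 620 channel) after 10 min lysis; AC50 by Hill fit.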
IMPase inh: qHTS Assay for Identifying the Cell-Membrane Permeable IMPase Inhibitors. Inositol monophosphatase 1 (Rattus norvegicus), P97697. CHO-M1 cells, IP1 accumulation, HTRF TR-FRET ratio. inhibition (IP1 accumulation), % at 46.1 µM. 120,000 tested, under 10 active. AID 901, 2007; active = well fitted curve in the direction sought with a large enough effect in the signal ratio, not every such curve was filed as active; inconclusive = small, poorly fitted or top-dose-only effect, or a change in a side signal; inactive = no such curve, though single readings can be large or run the other way; the % refers to the signal ratio;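 note: cells stimulated with carbachol in lithium chloride buffer; plate controls were DMSO basal wells for no effect and reference inhibitor wells for full effect; higher means more IMPase inhibition seen as more IP1 and lower FRET ratio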
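Carbachol-driven Gq signalling in CHO-M1 cells (2000/well) generates IP1. Compounds that block IMPase raise IP1 and so reduce the FRET signal from Eu-anti-IP1 and d2-IP1 after a 10 min room-temperature lysis.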
PNC inhibitor: High Content Assay for Compounds that inhibit the Assembly of the Perinucleolar Compartment | activity change (PNC), negative = inhibition, % at 10 µM | 140,000 compounds, 3.1% hits | PC3M PTB-GFP, PNC prevalence imaging, 16 h; stronger effect = lower value;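 active = readout at or below -70, meaning at least 70% loss of cells showing the perinucleolar compartment, a nuclear body marking cancer cells; inconclusive = readout between -30 and a set limit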;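 note: plate controls were DMSO wells for no effect and camptothecin positive control wells for full effect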
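Read-out is percentage of cells bearing a perinucleolar compartment, from automated 20x imaging of fixed, Hoechst-stained PC3M PTB-GFP cells. Cells were seeded 4 h, then exposed 16 h to compound (23 nl of library stock) in duplicate plates.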
* = called active by the depositor; ? = inconclusive; nt = no result shown; [ ] = another dose, or the depositor's remark. Unless noted, calls come from the whole dose curve; as a rule, active = well fitted inhibition curve with a large enough effect (not every such curve was filed as active); inconclusive = small, poorly fitted or top-dose-only effect, or another doubt; inactive = no such curve, though single readings can be large or run the other way. Unless noted, % is set by controls: 0 for no effect and ±100 for the full control effect.

SMILES | HPGD inh | ALDH1A1 inh | NPSR antagonist | IMPase Li cell | IMPase inh | PNC inhibitor
COc1ccc(S(=O)(=O)C(C#N)c2nc3ccccc3nc2N2CCC(C)CC2)cc1 (centres undefined) | -16% | 18µM* | -2%[46.1 µM] | 20%[38.3 µM] | 4 | -16
COc1ccc(N2C(=O)C(Cl)=C(Oc3cccc(OC)c3)C2=O)cc1 | nt | 18µM* | 10µM* | 26% | nt | nt
Cc1[nH]c(=O)[nH]c(=O)c1S(=O)(=O)N(C)Cc1ccccc1 | -7% | 6% | 7%[46.1 µM] | 3%[38.3 µM] | 0 | -106*
Cc1sc2nc(CN3CCOCC3)[nH]c(=O)c2c1-c1ccccc1 | 1% | -19% | -7% | -13% | nt | -110*
Cc1cc(NC(=O)C(C)(C)C)no1 | -1% | 11% | -7%[46.1 µM] | 6%[38.3 µM] | 2 | -84*
CCOc1ccc2nc(C)cc(Nc3cccc([N+](=O)[O-])c3)c2c1 | -21% | 9% | 0% | 9% | nt | -102*
COC(=O)CCC(=O)COc1ccccc1C#N | 14µM* | ? | 4%[46.1 µM] | -12%[38.3 µM] | 1 | 9
Cc1ccc(S(=O)(=O)/C(C#N)=C/c2c(N3CC(C)OC(C)C3)nc3ccccn3c2=O)cc1 (centres undefined) | 14µM* | -13% | -27%[46.1 µM] | -2%[38.3 µM] | 2 | 29
O=C(NC(=S)NC1CC1)c1cccnc1 | -2% | -10% | -2%[46.1 µM] | 1%[38.3 µM] | -4 | 56
COc1cccc(N=CC=C2OC(C)(C)C(C)(C)O2)c1 | nt | ? | -10% | 4% | nt | nt
CN(c1ccc(C(=O)N2CCOCC2)cc1)S(C)(=O)=O | -9% | 8% | -6%[46.1 µM] | 29%[38.3 µM] | -3 | 14
Cc1ccc(CSC2=NCCN2C(=O)c2ccc([N+](=O)[O-])cc2)cc1 | nt | 16µM* | -25% | 7% | nt | nt
O=C(Cn1c(=O)oc2cc(S(=O)(=O)N3CCCC3)ccc21)NCc1ccc(F)cc1 | -4% | ? | 2%[46.1 µM] | -2%[38.3 µM] | 2 | 30
CSCCC(NS(=O)(=O)c1ccc(Cl)cc1)C(=O)OCc1cccc(Cl)c1 (centres undefined) | -12% | -13% | -33% | 10% | nt | 8
Cc1ccc(Cl)c(OCCCN(C)Cc2ccccc2)c1 | nt | nt | -27% | nt | nt | nt
O=C(Nc1ccc(Br)cc1)C1CC=CCC1C(=O)OCC1CCCO1 (centres undefined) | -28% | 4% | 23%[46.1 µM] | 26%[38.3 µM] | 8 | 39
COc1ccc(OCCOCCOc2ccc(C)cc2[N+](=O)[O-])cc1 | ? | 25µM* | 4% | 3% | nt | 18
CCCc1nnc(SCC(=O)N2CCOCC2)n1Cc1ccco1 | -3% | ? | -10%[46.1 µM] | -3%[38.3 µM] | 6 | 41
Cc1cc(OCC(=O)NC(C)C)cc(C)c1Cl | -23% | -6% | 18%[46.1 µM] | -2% | -9 | -100*
Cc1cc(C)c(S(=O)(=O)Nc2ccc3c(c2)CCC3)c(C)c1 | -21% | -4% | ? | -9% | nt | -89*
O=C(CSc1ccc2nnc(-c3cccnc3)n2n1)N1CCc2ccccc21 | -6% | ? | -4%[46.1 µM] | -7%[38.3 µM] | -2 | ?
CCOc1cc(/C=C2\C(=O)ON=C2C)ccc1OCc1ccccc1 | 7.1µM* | 3.5µM* | -59% | 25% | nt | 42
CCn1c(-c2ccc([N+](=O)[O-])cc2)n[nH]c1=S | -27% | -5% | -7%[46.1 µM] | 4%[38.3 µM] | 7 | 60
O=c1cc(-c2cccc(O)c2)oc2c(O)c(O)ccc12 | 3.2µM* | ? | nt | 15% | ? | nt
Cc1ccc(CNC(=O)c2nn(C)c(C)c2[N+](=O)[O-])cc1 | -4% | 5% | 7% | -8% | nt | 17
SMILES | HPGD inh | ALDH1A1 inh | NPSR antagonist | IMPase Li cell | IMPase inh | PNC inhibitor
Cc1cc(C)nc(Sc2nc(C)nc3c2oc2ccccc23)n1 | 32µM* | ? | -3%[46.1 µM] | -1%[38.3 µM] | 0 | 128
COc1ccccc1-c1cc(C(=O)N/N=C/c2sccc2C)c2ccccc2n1 | ? | ? | -25%[46.1 µM] | -14%[38.3 µM] | -1 | 11
CCCCC(=O)NC(=S)Nc1cccc(C(=O)O)c1 | nt | -4% | 4% | 2% | nt | nt
Nc1ccc(-c2nc3ccc(N)cc3[nH]2)cc1 | nt | ? | -49% | -29% | nt | nt
CCc1c(C)nc2ncnn2c1Nc1ccc(C(C)=O)cc1 | -20% | 2% | -11%[46.1 µM] | 48%[38.3 µM] | -3 | -111*
c1ccc(N2CCN(Cc3nnnn3C3CCCCC3)CC2)cc1 | -7% | 28µM* | -22%[46.1 µM] | 4%[38.3 µM] | 0 | 4
O=C(c1ccccc1)N1CCN(C(=O)c2ccc([N+](=O)[O-])cc2)CC1 | -8% | 2% | 9% | 10% | nt | ?
Nc1ccc2c(c1)C(=O)N(CC1CCCO1)C2=O (centres undefined) | -5% | 8.9µM* | 1%[46.1 µM] | 0% | 0 | 27
COc1ccc(CCNC(=O)CSc2nc3[nH]ncc3c(=O)n2-c2ccccc2OC)cc1OC | nt | 1% | -5% | 7% | nt | nt
CCOC(=O)c1c(C)oc2cc(Br)c(O)c(Br)c12 | -3% | 5% | 2%[46.1 µM] | 18%[38.3 µM] | 10 | ?
CC(C(=O)Nc1sccc1C(N)=O)N1C(=O)C2CC=CCC2C1=O (centres undefined) | -7% | 16% | 5%[7.67 µM] | 5%[38.3 µM] | 3 | -1
Clc1ccccc1-c1nnc2sc(C3COc4ccccc4O3)nn12 (centres undefined) | 20µM* | 7.1µM* | -21%[46.1 µM] | -4% | -2 | ?
COc1ccc(-c2csc(-c3ccc(C(=O)O)cc3)n2)cc1 | nt | ? | -37% | 12% | nt | nt
O=C1C(Cl)=C(N2CCCCC2)C(=O)N1Cc1ccccc1 | -17% | ? | -38% | 17% | nt | -104*
CCCn1c(CNc2ccccc2O)nc2ccccc21 | -3% | 13µM* | -13%[46.1 µM] | 11%[38.3 µM] | 5 | 9
O=C(/C=C/C(=O)NCc1cccs1)NCc1cccs1 | nt | nt | 4% | nt | nt | nt
Cc1ccc(C)n1-c1ccc(N2CCOCC2)c([N+](=O)[O-])c1 | nt | nt | -33% | nt | nt | nt
NC(=O)c1c(NC(=O)C2CCCO2)sc2c1CCCC2 (centres undefined) | 8.9µM* | ? | 15% | -9% | -8 | ?
CC1=C(C(=O)c2ccccc2)C(c2ccc(OC(F)F)cc2)NC(=S)N1 (centres undefined) | nt | 1.1µM* | -17% | 11% | nt | nt
Nc1cc(F)ccc1N1CCCCCC1 | nt | ? | -3% | 17% | nt | nt
